Measurements: PubChem BioAssay
The source made the active and inactive calls.

What was measured:
[1] = small molecules captured by biotinylated probe aFSTL3 – biochemical, small-molecule microarray, fluorescence 635/667, stem cell growth factor project, primary screen (AID 1064); conditions: higher = more signal;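 also: measures binding of the biotinylated anti-FSTL3 antibody to printed compounds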
[2] = binders from COS7 lysate, DM2A8 probe, primary screen, torsin A project, cell lysate, small-molecule microarray, fluorescence 635/667 (AID 1065); conditions: higher = more signal, COS7 lysate expressing mutant human TOR1A
[3] = small molecules captured by biotinylated probe aFGF2 – biochemical, small-molecule microarray, fluorescence 635/667, stem cell growth factor project, primary screen (AID 1067); conditions: higher = more signal;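 also: measures binding of biotinylated aFGF2 protein to printed compounds on slides; z-score merges feature fluorescence and signal-to-noise across triplicate slides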
[4] = small molecules captured by biotinylated probe aFGF10 – biochemical, small-molecule microarray, fluorescence 635/667, stem cell growth factor project, primary screen (AID 1071); conditions: higher = more signal;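 also: score merges 667 nm spot intensity and signal to noise from triplicate slides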
[5] = target: Neurogenic locus notch homolog protein 2 (Homo sapiens) (UniProt Q04721); assay: small molecules binding Notch2 protein – biochemical, small-molecule microarray, 635 nm fluorescence, stem cell growth factors, primary screen (AID 1073); conditions: higher = more signal
[6] = target: Pro-neuregulin-1, membrane-bound isoform (Homo sapiens) (UniProt Q02297); assay: small molecules binding neuregulin-1 protein – biochemical, small-molecule microarray, fluorescence 635/667, psychiatric disease protein project, primary screen (AID 1075); conditions: NRG1 binding, 635 nm fluorescence, higher = more signal;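 also: score combines 667 nm spot fluorescence with signal to noise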
Sequence of Pro-neuregulin-1, membrane-bound isoform (Homo sapiens) (Q02297 whole entry, looked up, the tested form may be a part, canonical isoform): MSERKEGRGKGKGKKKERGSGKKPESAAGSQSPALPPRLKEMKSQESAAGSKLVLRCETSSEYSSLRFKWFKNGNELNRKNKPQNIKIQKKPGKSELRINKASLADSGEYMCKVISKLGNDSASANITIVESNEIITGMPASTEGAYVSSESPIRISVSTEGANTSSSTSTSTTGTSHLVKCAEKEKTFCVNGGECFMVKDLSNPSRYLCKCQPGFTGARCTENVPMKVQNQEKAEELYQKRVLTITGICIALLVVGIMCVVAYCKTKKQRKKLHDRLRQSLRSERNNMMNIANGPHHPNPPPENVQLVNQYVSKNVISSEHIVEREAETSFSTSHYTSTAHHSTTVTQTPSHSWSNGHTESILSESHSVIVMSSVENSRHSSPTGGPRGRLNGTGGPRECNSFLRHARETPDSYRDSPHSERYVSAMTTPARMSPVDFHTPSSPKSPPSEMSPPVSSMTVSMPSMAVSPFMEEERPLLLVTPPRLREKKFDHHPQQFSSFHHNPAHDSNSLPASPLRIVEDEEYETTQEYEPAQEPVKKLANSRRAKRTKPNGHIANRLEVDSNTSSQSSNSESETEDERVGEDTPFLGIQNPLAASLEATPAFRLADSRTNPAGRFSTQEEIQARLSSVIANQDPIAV

[7] = test system: Neuregulin-1 EGF-like domain; assay: small molecules binding NRG1 EGF domain – biochemical, small-molecule microarray, 635 nm fluorescence, primary screen (AID 1081); conditions: higher = more signal;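 also: binding of the protein to compounds printed on small-molecule microarray slides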
[8] = FRG1 expression reporter modulators in myotubes – cell-based, C2C12 myotubes, firefly/Renilla luciferase, luminescence, FRG1 inhibition for FSHD, primary screen (AID 1084); conditions: FRG1 promoter luciferase, higher = more signal, called active from +8 up or from −8 down
[9] = small molecules captured by biotinylated probe aFST – biochemical, small-molecule microarray, fluorescence 635/667, stem cell growth factor project, primary screen (AID 1086); conditions: higher = more signal;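 also: score merges 667 nm fluorescence with signal-to-noise of each printed compound spot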
[10] = binders of probe aHhip on microarray, primary screen, stem cell growth factor project, biochemical, small-molecule microarray, fluorescence 635/667 (AID 1087); conditions: higher = more signal;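 also: score merges spot fluorescence at 667nm with spot signal to noise ratio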
[11] = test system: PRMT1 (protein arginine N-methyltransferase 1); assay: small molecules binding arginine methyltransferase PRMT1 – biochemical, small-molecule microarray, 635 nm fluorescence, primary screen (AID 1088); conditions: higher = more signal;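 also: binding of Prmt1 protein to compounds spotted on small-molecule microarray slides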
[12] = growth effects on S. cerevisiae YJM789 – YJM789 clinical isolate, OD600, 24 h, basal, primary screen (AID 1089); conditions: higher = more signal, called active from +8 up or from −8 down;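 also: growth of clinical yeast isolate S. cerevisiae YJM 789 seeded 1000 cells per well; test concentration not given here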
[13] = S. pombe growth modifiers, basal conditions – strain 972, OD600, 24 h, no modulator, primary screen (AID 1090);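 also: basal condition with compound alone and no growth modifier present; test concentration not given here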; conditions: S. pombe 972 growth, higher = more signal, called active from +8 up or from −8 down
[14] = budding yeast growth modifiers under rapamycin – strain BY4716, OD600, 96 h, primary screen (AID 1091); also: test concentration not given here; conditions: S. cerevisiae BY4716 + rapamycin, higher = more signal, called active from +8 up or from −8 down
[15] = target: Torsin-1A-interacting protein 2 (Homo sapiens) (UniProt Q8NFQ8); assay: small molecules binding lysate-expressed LULL1 – cell lysate, human LULL1 lysate, 635/667 nm fluorescence, primary screen (AID 1092); conditions: small-molecule microarray, hLULL1 lysate binding, 635 nm fluorescence; higher = more signal;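 also: probe is lysate of COS7 cells overexpressing human LULL1; score merges per-feature 667 nm fluorescence with signal-to-noise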
Sequence of Torsin-1A-interacting protein 2 (Homo sapiens) (Q8NFQ8 whole entry, looked up): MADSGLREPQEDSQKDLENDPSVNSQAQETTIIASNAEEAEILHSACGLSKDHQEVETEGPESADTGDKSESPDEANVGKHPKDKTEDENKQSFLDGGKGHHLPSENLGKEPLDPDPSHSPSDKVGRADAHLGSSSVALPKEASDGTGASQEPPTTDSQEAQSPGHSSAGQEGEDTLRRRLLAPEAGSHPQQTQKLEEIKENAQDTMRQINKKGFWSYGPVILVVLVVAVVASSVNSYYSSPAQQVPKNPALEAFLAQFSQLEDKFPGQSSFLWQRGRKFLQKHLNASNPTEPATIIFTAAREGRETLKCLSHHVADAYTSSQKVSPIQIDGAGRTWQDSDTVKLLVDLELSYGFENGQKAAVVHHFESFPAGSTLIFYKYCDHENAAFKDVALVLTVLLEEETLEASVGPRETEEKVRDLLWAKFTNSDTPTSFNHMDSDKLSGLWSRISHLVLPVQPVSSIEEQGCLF

[16] = optical density change of DRC41 E. coli – strain DRC41, OD650, 24 h, E. coli filamentation project, primary screen (AID 1093);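 also: MC1000 strain lacking acrAB efflux and sulA so SOS filamentation is blocked; test concentration not given here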; conditions: E. coli DRC41 growth, higher = more signal, called active from +8 up or from −8 down
[17] = probe aLefty2 binding to arrayed compounds – biochemical, biotinylated probe, 635/667 nm fluorescence, primary screen (AID 1094); conditions: small-molecule microarray, higher = more signal;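 also: score merges spot fluorescence near 667 nm with spot signal-to-noise ratio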
[18] = test system: Noggin (protein binding on small-molecule microarray); assay: small molecules binding Noggin protein – biochemical, 635/667 nm fluorescence, primary screen (AID 1095); conditions: 635 nm fluorescence, higher = more signal;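 also: score merges 667 nm feature fluorescence with signal to noise over triplicate slides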
[19] = target: Neurogenic locus notch homolog protein 3 (Homo sapiens) (UniProt Q9UM47); assay: small molecules binding NOTCH3 protein – biochemical, 635/667 nm fluorescence, primary screen (AID 1096); conditions: small-molecule microarray, 635 nm fluorescence, higher = more signal
Sequence of Neurogenic locus notch homolog protein 3 (Homo sapiens) (Q9UM47 whole entry, looked up): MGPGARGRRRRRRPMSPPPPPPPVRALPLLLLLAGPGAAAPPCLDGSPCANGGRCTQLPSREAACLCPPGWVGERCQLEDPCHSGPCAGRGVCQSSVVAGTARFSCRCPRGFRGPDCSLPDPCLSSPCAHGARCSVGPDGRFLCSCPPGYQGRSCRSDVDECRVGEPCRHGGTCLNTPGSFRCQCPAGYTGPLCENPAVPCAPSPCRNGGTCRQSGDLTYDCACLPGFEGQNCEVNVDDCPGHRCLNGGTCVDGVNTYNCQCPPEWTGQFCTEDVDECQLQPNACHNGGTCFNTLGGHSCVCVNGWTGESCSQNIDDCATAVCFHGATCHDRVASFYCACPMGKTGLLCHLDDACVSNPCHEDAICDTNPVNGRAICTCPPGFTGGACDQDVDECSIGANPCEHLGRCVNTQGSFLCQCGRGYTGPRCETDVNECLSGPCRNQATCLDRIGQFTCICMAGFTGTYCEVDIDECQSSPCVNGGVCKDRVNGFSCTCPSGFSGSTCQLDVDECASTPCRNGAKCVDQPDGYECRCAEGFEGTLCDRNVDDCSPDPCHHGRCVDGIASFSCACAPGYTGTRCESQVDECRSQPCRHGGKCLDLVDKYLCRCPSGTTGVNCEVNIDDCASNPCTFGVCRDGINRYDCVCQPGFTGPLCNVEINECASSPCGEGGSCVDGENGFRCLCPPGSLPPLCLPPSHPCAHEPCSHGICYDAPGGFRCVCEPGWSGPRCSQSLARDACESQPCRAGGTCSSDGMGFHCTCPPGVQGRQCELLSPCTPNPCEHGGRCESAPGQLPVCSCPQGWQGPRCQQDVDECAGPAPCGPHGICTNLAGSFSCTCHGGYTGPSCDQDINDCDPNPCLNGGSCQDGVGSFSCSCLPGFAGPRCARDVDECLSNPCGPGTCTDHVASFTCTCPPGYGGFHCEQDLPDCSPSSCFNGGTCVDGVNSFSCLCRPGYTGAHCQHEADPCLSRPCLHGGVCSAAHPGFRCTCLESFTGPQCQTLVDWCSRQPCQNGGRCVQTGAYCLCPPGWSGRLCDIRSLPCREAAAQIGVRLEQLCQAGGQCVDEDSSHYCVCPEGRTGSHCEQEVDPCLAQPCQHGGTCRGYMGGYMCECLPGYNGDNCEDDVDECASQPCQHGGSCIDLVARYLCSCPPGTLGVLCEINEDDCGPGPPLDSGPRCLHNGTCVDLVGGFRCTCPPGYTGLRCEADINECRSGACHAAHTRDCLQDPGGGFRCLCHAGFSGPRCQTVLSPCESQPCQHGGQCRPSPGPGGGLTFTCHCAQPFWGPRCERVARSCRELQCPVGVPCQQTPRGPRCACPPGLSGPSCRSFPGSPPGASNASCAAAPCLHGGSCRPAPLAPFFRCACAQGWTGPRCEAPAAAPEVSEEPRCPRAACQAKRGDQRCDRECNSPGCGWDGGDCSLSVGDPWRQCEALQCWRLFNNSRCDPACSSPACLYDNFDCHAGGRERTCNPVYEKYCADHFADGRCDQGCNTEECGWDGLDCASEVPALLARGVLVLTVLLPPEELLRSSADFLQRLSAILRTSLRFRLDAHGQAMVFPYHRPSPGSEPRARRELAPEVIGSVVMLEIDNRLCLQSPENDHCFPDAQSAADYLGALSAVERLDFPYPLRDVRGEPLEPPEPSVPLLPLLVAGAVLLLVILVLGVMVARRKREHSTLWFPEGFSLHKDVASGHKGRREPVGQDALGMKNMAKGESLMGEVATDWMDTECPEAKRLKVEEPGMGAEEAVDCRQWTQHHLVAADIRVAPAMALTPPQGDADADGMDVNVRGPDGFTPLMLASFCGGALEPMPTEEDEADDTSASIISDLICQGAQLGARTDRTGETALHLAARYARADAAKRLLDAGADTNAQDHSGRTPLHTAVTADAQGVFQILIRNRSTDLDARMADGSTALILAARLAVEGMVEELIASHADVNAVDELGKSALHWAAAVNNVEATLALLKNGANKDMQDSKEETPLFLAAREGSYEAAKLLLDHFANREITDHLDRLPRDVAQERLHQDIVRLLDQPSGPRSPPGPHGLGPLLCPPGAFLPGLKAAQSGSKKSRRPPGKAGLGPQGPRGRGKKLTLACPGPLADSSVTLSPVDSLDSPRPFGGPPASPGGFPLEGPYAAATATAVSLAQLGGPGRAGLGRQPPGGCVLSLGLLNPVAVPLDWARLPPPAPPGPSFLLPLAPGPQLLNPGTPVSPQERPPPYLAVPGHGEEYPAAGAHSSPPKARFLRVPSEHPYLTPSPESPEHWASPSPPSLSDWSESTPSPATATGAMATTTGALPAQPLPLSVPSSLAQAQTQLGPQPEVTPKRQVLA

[20] = probe aEGFR binding to arrayed compounds – biochemical, biotinylated probe, 635/667 nm fluorescence, primary screen (AID 1097); conditions: small-molecule microarray, higher = more signal;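 also: probe is a biotinylated anti-EGFR antibody binding compounds printed on slides; score combines fluorescence near 667 nm and signal to noise of each spot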

| SMILES | composite z-score [1] | composite z-score [2] | composite z-score [3] | composite z-score [4] | composite z-score [5] | composite z-score [6] | composite z-score [7] | z-score [8] | composite z-score [9] | composite z-score [10] | composite z-score [11] | z-score [12] | z-score [13] | z-score [14] | composite z-score [15] | z-score [16] | composite z-score [17] | composite z-score [18] | composite z-score [19] | composite z-score [20] |
| --- | --- | --- | --- | --- | --- | --- | --- | --- | --- | --- | --- | --- | --- | --- | --- | --- | --- | --- | --- | --- |
| COc1ccc(C#Cc2ccc3c(c2)[C@]2(C(=O)N3)[C@H](c3ccc(OCCO)cc3)N3[C@H](c4ccccc4)[C@H](c4ccccc4)OC(=O)[C@H]3[C@@H]2C(=O)N2CCN(c3ncccn3)CC2)cc1 | -0.176 | 0.07 | -0.093 | 0.344 | 1.2 | -0.132 | 0.135 | 0.781 (inactive) | -0.0006 | -0.318 | 0.61 | 1.86 (inactive) | 1.23 (inactive) | 4.94 (inactive) | 1.51 | 2.6 (inactive) | -0.105 | 0.346 | 0.824 | -0.0928 |
| COC(=O)[C@@]1(Cc2ccc(F)cc2)[C@@H]2[C@@H](CC(=O)[C@H]2CC(=O)C(=O)N2CCCC2)CN1C(=O)c1ccccc1 | 0.664 | -0.196 | 0.0255 | 0.56 | 1.71 | 1.85 | 1.12 | 2.38 (inactive) | 1.61 | -0.24 | 1.27 | 0.347 (inactive) | 1.57 (inactive) | 3.52 (inactive) | 3.67 | -0.708 (inactive) | 0.299 | -0.413 | 1.03 | 0.147 |
| O=C(CS)NCCCCCNC(=O)[C@@H]1C[C@@H]2C(=O)N3CCC[C@H]3C(=O)N2[C@@H]1c1ccc(O)cc1 | 0.344 | 0.282 | -0.0333 | 0.354 | -0.677 | 0.33 | 1.32 | 0.0995 (inactive) | -0.0412 | 0.127 | 1.09 | -0.0524 (inactive) | -0.207 (inactive) | 0.0036 (inactive) | 2.81 | 0.0681 (inactive) | -0.0279 | -0.0286 | 0.164 | -0.118 |
| CCCCC=C[C@@H](NC(=O)CCc1ccccc1)c1ccccc1 | 0.0413 | 1.04 | 0.0601 | 0.404 | 1.11 | 1.23 | 1.24 | -1.42 (inactive) | 0.843 | 0.316 | 0.887 | 0.174 (inactive) | -1.52 (inactive) | 2.19 (inactive) | 1.43 | -1.52 (inactive) | 0.138 | 0.0567 | 1.12 | 0.0184 |
| CC(C)C[C@@H]1NC(=O)[C@@H]2C[C@H](C(=O)NCCCC[N+](C)(C)C)[C@H](c3cccc(OCCO)c3)N2C1=O | 0.157 | 1.09 | -0.0784 | -0.0155 | -0.884 | 1.05 | 1.12 | 0.14 (inactive) | 0.496 | 0.595 | 1.31 | 1.14 (inactive) | 0.936 (inactive) | -0.567 (inactive) | 0.622 | -0.329 (inactive) | -0.0123 | 1.84 | 1.04 | -0.0069 |
| COc1cc(C(O)C2C=CC3C(=O)N(C)C(=O)C3N2NC(=O)OC(C)(C)C)cc(OC)c1OC (stereo not given) | 0.425 | -0.27 | 0.265 | 0.469 | 1.38 | 2.13 | 1.38 | -0.167 (inactive) | 0.935 | 0.122 | 1.09 | 0.61 (inactive) | 2 (inactive) | 1.15 (inactive) | 3.16 | -1.34 (inactive) | 0.604 | -0.23 | 0.697 | 0.561 |
| C=CCN1C(=O)[C@@]2(O[C@@H](CCO)[C@H]([Si](C)(C)c3ccc(OC)cc3)[C@H]2C)c2cc(NC(=O)[C@H](C)O)ccc21 | -0.0083 | 0.558 | -0.0243 | 1.03 | 0.503 | 0.915 | 1.1 | -0.737 (inactive) | 0.005 | -0.169 | 1.54 | 0.988 (inactive) | -1.64 (inactive) | -0.0361 (inactive) | 3.15 | 0.571 (inactive) | -0.0622 | 0.959 | 0.759 | -0.0485 |
| Cc1ccc(C(C)CC(O)C2C=CC3C(=O)N(Cc4ccccc4)C(=O)C3N2n2cnnc2)o1 (stereo not given) | 1.67 | 0.46 | 0.522 | 0.703 | 1.29 | 0.907 | 1.44 | 0.386 (inactive) | 2.16 | 0.488 | 1.49 | -3.19 (inactive) | -2.84 (inactive) | -0.829 (inactive) | 2.51 | -1.56 (inactive) | 1.1 | 0.0433 | 1.09 | 0.778 |
| C=CC[C@]1(C(=O)N(C)C)N=C(c2ccc(OCCCO)cc2)O[C@H]1c1ccccc1 | 0.334 | 0.184 | 0.229 | 1.14 | 0.353 | 1.85 | 1.34 | 2.28 (inactive) | 0.463 | 0.064 | 1.43 | -1.76 (inactive) | -3.16 (inactive) | -0.979 (inactive) | 3.59 | 0.896 (inactive) | 0.0158 | 0.364 | 1.14 | -0.0512 |
| Cc1ccc(S[C@]2(C(=O)NCc3ccccc3)CC(=O)N(C3Cc4ccccc4C3)[C@@H]2c2ccc(CO)cc2I)cc1 | -0.0093 | 0.247 | -0.123 | -0.257 | -0.312 | 1.64 | -0.185 | -1.73 (inactive) | -0.134 | -0.246 | 1.19 | -2.5 (inactive) | -1.73 (inactive) | 0.199 (inactive) | 2.11 | 3.17 (inactive) | -0.165 | -0.508 | -0.288 | -0.135 |
